Inconclusive results are not listed. Where a call stands in place of a potency, no number is given. The source made the active and inactive calls. Calls follow the shape of the dose curve; as a rule, active = well fitted inhibition curve with a large enough effect; inconclusive = small, poorly fitted or top-dose-only effect; inactive = no such curve, though single readings can be large or run the other way.

Sequence of Coelenterazine h 2-monooxygenase (Renilla reniformis) (P27652 whole entry, looked up): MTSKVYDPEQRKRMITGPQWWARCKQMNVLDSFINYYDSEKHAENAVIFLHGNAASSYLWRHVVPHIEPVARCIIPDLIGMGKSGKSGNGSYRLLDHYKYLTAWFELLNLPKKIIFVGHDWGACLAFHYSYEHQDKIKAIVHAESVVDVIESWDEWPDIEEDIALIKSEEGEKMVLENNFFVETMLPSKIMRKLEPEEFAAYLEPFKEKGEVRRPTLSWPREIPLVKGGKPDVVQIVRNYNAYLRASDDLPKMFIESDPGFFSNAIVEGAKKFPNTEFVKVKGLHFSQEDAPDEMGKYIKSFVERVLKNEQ

The assay addresses Coelenterazine h 2-monooxygenase (Renilla reniformis) (UniProt P27652). The experiment in a line: qHTS Assay for Inhibitors of Sea Pansy Luciferase from the GSK Published Protein Kinase Inhibitor Set. The note with it: purified Renilla luciferase, luminescence; series mostly up to 57.5 µM. A digest of the protocol:
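qHTS (roughly 60 uM down to 300 pM) against 1 nM Renilla luciferase, substrate coelenterazine h 5 uM, Tris acetate pH 7.5 buffer with NaCl, Tween-20 and BSA. Luminescence measured after an average 2 min incubation.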
Regarding `O=S1CCN(Cc2ccc(-c3ccc4ncnc(Nc5ccc(OCc6ccccc6)c(Cl)c5)c4c3)o2)CC1`, the Potency entry was “inactive”.
With `Nc1nccc(-c2c(-c3ccc(F)cc3)ncn2C2CCNCC2)n1` the entry was “inactive”.
Turning to `N#Cc1cccc(Nc2nccc(-c3cnn4ncccc34)n2)c1`, the Potency entry is “inactive”.
With `COC(=O)Nc1nc2ccc(Sc3ccc(NC(=O)Nc4cc(C(F)(F)F)ccc4F)cc3)cc2[nH]1` the entry was “inactive”; with `CS(=O)(=O)CCNCc1ccoc1-c1ccc2ncnc(Nc3ccc(OCc4ccccc4)cc3)c2c1`, “inactive”.
With `COc1ccc2ncn(-c3cc(OC(C)c4ccccc4Cl)c(C(N)=O)s3)c2c1` (stereo unspecified) the entry was “inactive”; with `CCCN1CCC(Oc2cc(Nc3nc(Nc4cccc(F)c4C(N)=O)c4cc[nH]c4n3)c(OC)cc2Cl)CC1`, “inactive”; with `Cc1ccc(NC(=O)c2ccoc2)cc1-c1ccc(C(=O)NCC2CC2)cc1`, “inactive”.
Turning to `Cc1ccc(O)cc1Nc1ccnc2ccc(S(C)(=O)=O)cc12`, the Potency entry was “inactive”.
With `NC(=O)c1cccc(Nc2nccc(Nc3cccc(F)c3)n2)c1` the entry was “inactive”; with `CNC(=O)c1cc(-c2ccc(F)cc2)cc(-c2ccc(S(=O)(=O)N3CCCC3)cc2)c1N`, “inactive”; with `CCn1c(-c2nonc2N)nc2ccc(F)cc21`, “inactive”.
Consider `ON=C1CCc2cc(-c3nc(C4CCNCC4)[nH]c3-c3ccncc3)ccc21`, for which the Potency entry is “inactive”.
With `O=C(OC1CNC(C#Cc2cc3ncnc(Nc4ccc5c(ccn5Cc5cc(F)ccc5F)c4)c3s2)C1)N1CCOCC1` (stereo unspecified) the entry was “inactive”; with `CCc1nn2ncccc2c1-c1ccnc(NC2CC2)n1`, “inactive”; with `Cc1cc(O)cc(C)c1C=Cc1cncc(C(=O)N(C)C)c1`, “inactive”.
With `CCn1c(-c2nonc2N)nc2c(N3CCCC3)nccc21` the entry was “inactive”; with `COc1cc2ncn(-c3cc(OCCc4ccccc4)c(C(N)=O)s3)c2cc1OC`, “inactive”.
Under `CN1CCC(n2cnc(-c3ccc(F)cc3)c2-c2ccnc(NCCO)n2)CC1` stands “inactive”.
In the case of `CS(=O)(=O)CCNCc1ccc(-c2ccc3ncnc(Nc4ccc(OCc5ccccc5)c(Cl)c4)c3c2)o1`, the Potency result is “inactive”.
Under `CCS(=O)(=O)c1ccc(OC)c(Nc2ncc(-c3cccc(C(C)=O)c3)o2)c1` stands “inactive”.

The record behind these values is PubChem BioAssay AID652015 (National Center for Advancing Translational Sciences (NCATS), 2013).
